Among the data in PMC7819943, “Rice protein-binding microarrays: a tool to detect cis-acting elements near promoter regions in rice” are binding signal values, retold here.

In all, about 68,000 sequences were measured (“fluorescence intensity (a.u.)”: median about 9,100, highest 2% from about 16,000 on). Only a selection was taken, and the highest values are over-represented in it overall.

This assay deals with OsWRKY34 (Oryza sativa, UniProt Q0JBA9 1-250). Nature of the assay: protein-binding microarray (RPBM); PBS, 2% BSA, 51.3 ng/ul salmon testes DNA, 50 uM zinc acetate, 200 nM TF, 25 C, 1 h; high values mean tight binding. As to conditions: protein: recombinant; tags: N-terminal polyhistidine and DsRed monomer fusion (pET32a); label: CyDye5-dUTP incorporated in the synthesized complementary strand; 3' TTTTT single-stranded linker to array surface; dsDNA, one strand shown. Summed up: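 Ni–NTA purification followed expression in E. coli BL21-CodonPlus of transcription factors fused N-terminally to a polyhistidine tag and DsRed. At 200 nM in PBS with 2% BSA, salmon testes DNA and 50 µM zinc acetate, the protein was incubated for 1 h at 25 °C with a custom Agilent array that had been primer-extended with Cy5-dUTP and blocked with 2% BSA. After washing, the array was read on an Axon 4000B scanner. The binding signal is per-feature fluorescence intensity in arbitrary units.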
OsWRKY34, sequence (Q0JBA9 entry or part of it): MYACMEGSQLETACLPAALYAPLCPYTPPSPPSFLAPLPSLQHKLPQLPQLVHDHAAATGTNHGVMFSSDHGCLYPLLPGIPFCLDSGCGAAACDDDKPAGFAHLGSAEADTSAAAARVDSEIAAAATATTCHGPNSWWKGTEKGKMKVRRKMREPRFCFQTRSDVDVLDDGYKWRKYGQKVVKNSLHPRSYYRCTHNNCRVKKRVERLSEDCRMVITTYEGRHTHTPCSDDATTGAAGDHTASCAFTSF
For the sequence “GGGAGATTTGTTGCAACGGAGGGCATTGAGTGGTGGGGACCGGAGTCACCTAGTGCAG”, the binding signal is 8570 fluorescence intensity (a.u.). For “AGTTGTGGAGCTGTCTAAACCCATCTCTACTTCTCTACTTCGGAGTCACCTAGTGCAG”, the binding signal is 8200 fluorescence intensity (a.u.). Under “ATGGTTGGTTTCGTGCTCTGTTTTTTTTTGGGAGAATTCGCGGAGTCACCTAGTGCAG” stands 12800 fluorescence intensity (a.u.). As to “GTAATTTAATGTTCATTATGGTGTTTCTTAATTGTTTTTTCGGAGTCACCTAGTGCAG”, the binding signal is 9320 fluorescence intensity (a.u.). “CAATGTTGTCTTGACTTTTTTTTAACGTTTAACCATTTGTCGGAGTCACCTAGTGCAG”: the binding signal is 8940 fluorescence intensity (a.u.). Under “AGGTCGACGTGTATATGTTCGTCTTTCATATCTCTGCTCTCGGAGTCACCTAGTGCAG” stands 9640 fluorescence intensity (a.u.); under “CAACAGACTCTTCCCCTTCGCTCGCTCGCCTCCTCTTTCCCGGAGTCACCTAGTGCAG”, 8220 fluorescence intensity (a.u.). Under “CCGTTACATGACGTGGGCCCCACCCAGCCGCGCCAGCCCACGGAGTCACCTAGTGCAG” stands 8450 fluorescence intensity (a.u.); under “GGTGCGGGGTGGCGGTGCTCGGCCACAGCGGCGCGCGGGGCGGAGTCACCTAGTGCAG”, 8130 fluorescence intensity (a.u.); under “TCACCCCGCCGCCGCCATCCAGGCGCCGACGACCTCCCATCGGAGTCACCTAGTGCAG”, 8840 fluorescence intensity (a.u.). Regarding “CGTCTTGTCTTGGCGTATGTTGGCTTGTATGTTGTTCCGTCGGAGTCACCTAGTGCAG”, the binding signal was 10500 fluorescence intensity (a.u.). Under “TCCATTTCCCGCCGCCTCCCCTCTCGCGATCCATATCCATCGGAGTCACCTAGTGCAG” stands 8050 fluorescence intensity (a.u.); under “TGCGAGTTCGTCGCCGCCTCCGCCGATCTCCATCAGGCGACGGAGTCACCTAGTGCAG”, 9610 fluorescence intensity (a.u.); under “GACCCACCACCACCACCACGCCGCGAGCACGCGAGCGAACCGGAGTCACCTAGTGCAG”, 8880 fluorescence intensity (a.u.).

As to “GGTGGTTGGGTACTTGGGTTGGGTTTGGGTTTTTAGGTTTCGGAGTCACCTAGTGCAG”, the binding signal is 29100 fluorescence intensity (a.u.). Under “TGGGTGGTGTTGGTTTTGCATGGTAGACGCGGGGTCCGATCGGAGTCACCTAGTGCAG” stands 18400 fluorescence intensity (a.u.). Under “CTCCTGGCAACCCCATGCACTGCTTTTGCTGCCCTTAAGTCGGAGTCACCTAGTGCAG” stands 8620 fluorescence intensity (a.u.); under “ATTTTTTATTTCTTTTGTTTCAAATTTCAGTTCTTTTTATCGGAGTCACCTAGTGCAG”, 9720 fluorescence intensity (a.u.).

With “CCCACGCGCCCACTTTGACCGACCCATCGATCGATCACGACGGAGTCACCTAGTGCAG”, the binding signal is 14300 fluorescence intensity (a.u.). Under “TCTGCTTCTTCATCCTCGTGCTCTGCTTCTCTCTTCTTCCCGGAGTCACCTAGTGCAG” stands 8980 fluorescence intensity (a.u.); under “TCCAGCTGCTTGCTTCTCTCTCTCTCTTCTCTTGAGCATCCGGAGTCACCTAGTGCAG”, 9650 fluorescence intensity (a.u.). Under “TCACCACCACCATCACAACCCAATCCCAATCCAAACCACCCGGAGTCACCTAGTGCAG” stands 8530 fluorescence intensity (a.u.); under “TTTAATGTATCACACCGTTAATTTTTTTTCAACGTTTGACCGGAGTCACCTAGTGCAG”, 8900 fluorescence intensity (a.u.). Under “TCCTGTGGTACCCCTGTCGCCGAATCTACGCATCTGCCAACGGAGTCACCTAGTGCAG” stands 8140 fluorescence intensity (a.u.); under “ACTTTTTTTGGTGACTATGTGTTTCCCTGTGGTGGGCTTCCGGAGTCACCTAGTGCAG”, 12000 fluorescence intensity (a.u.); under “GTTGTTTGTTTGAGACTCTGTTCCTTTTGGCTTGGTTTTCCGGAGTCACCTAGTGCAG”, 12700 fluorescence intensity (a.u.).

As to “CGATCTTGCCCTGGTTGGTTGGTGGTGGTGGTGGGTTTTGCGGAGTCACCTAGTGCAG”, the binding signal was 37100 fluorescence intensity (a.u.). Under “ACAGCTCTGCTCAACCTTGCCATCTCGATCAATCGATCCTCGGAGTCACCTAGTGCAG” stands 11400 fluorescence intensity (a.u.); under “GAGGTGGTGGTGGTGGTGGTGGATGGCGCCCTGCTTTGACCGGAGTCACCTAGTGCAG”, 23500 fluorescence intensity (a.u.).

For “GTATGCATTATTATGCTGATTAATTTGGCCTGGTTATTTGCGGAGTCACCTAGTGCAG”, the binding signal is 8160 fluorescence intensity (a.u.). As for “CTTTCTTATTGACTATTTTATTATTTGAGGTCATTTAGGGCGGAGTCACCTAGTGCAG”, the binding signal was 9310 fluorescence intensity (a.u.).

Regarding “GCCCGCGCCGTCTACCAGGACGCCGACGTCTACCTCCTCGCGGAGTCACCTAGTGCAG”, the binding signal was 8470 fluorescence intensity (a.u.).

As to “GACACTGTTGACTTTTTAGCACATATTTGACCGTTCGTCTCGGAGTCACCTAGTGCAG”, the binding signal was 21300 fluorescence intensity (a.u.). Under “CACCGTTGACTTTTTAGCACATATTTGACCGTTTGTCTTTCGGAGTCACCTAGTGCAG” stands 39100 fluorescence intensity (a.u.). In the case of “CTGGCGAGCAGAGCAGGGGAGGGGAGGGGAGGGGATCGGGCGGAGTCACCTAGTGCAG”, the binding signal was 14200 fluorescence intensity (a.u.). Under “AGTACTACTACTACTACATACAGCTGCCTTTGCTTAGCTCCGGAGTCACCTAGTGCAG” stands 9580 fluorescence intensity (a.u.).
